Screening results (PubChem)
C1s block – blocks human complement C1s protease activity | purified C1s, fluorogenic AMC substrate, pooled mixtures | mean inhibition % of two 10-compound mixtures (active compounds read high), % at 5 µM (by protocol) | P09871 | 62,000 compounds, 0.16% hits;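 active = inhibition above 20% in each of the two 10-compound mixture wells holding the compound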
Cathepsin G inh – blocks human cathepsin G enzyme activity. P08311. purified enzyme, AMC-tetrapeptide fluorescence, pooled mixtures. inhibition, % at 5 µM (by protocol). 62,000 compounds, 0.2% hits. AID 581;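 active = inhibition above 20% in each of the two mixture wells holding the compound; inactive = inhibition of 20% or less in either well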
Target sequence (P08311 21-244 limits assumed): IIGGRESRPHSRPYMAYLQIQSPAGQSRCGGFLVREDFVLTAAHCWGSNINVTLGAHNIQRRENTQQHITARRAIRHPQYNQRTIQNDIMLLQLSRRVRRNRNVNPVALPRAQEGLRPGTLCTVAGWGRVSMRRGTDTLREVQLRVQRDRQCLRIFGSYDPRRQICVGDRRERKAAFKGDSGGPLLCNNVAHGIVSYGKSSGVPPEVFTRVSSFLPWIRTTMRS
CatB inh – blocks human cathepsin B protease activity. P07858. purified cathepsin B, fluorogenic substrate, fluorescence. inhibition, %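 (tested at 10 µM)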. 63,000 compounds, 0.1% hits. AID 453; in the data active = inhibition above about 21%
CatB mix inh – human cathepsin B inhibition by mixtures; Purified cathepsin B, AMC dipeptide fluorescence, compound mixtures; inhibition, %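 (ten-compound pools at 5 µM per compound and 50 µM total)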; 62,000 compounds, 0.06% hits; AID 488; in the data active = inhibition above about 22%, passing the limit was not always enough; inconclusive = no clear call, values can overlap the other calls
CatS inh – blocks human cathepsin S protease activity; P25774; recombinant cathepsin S, AMC dipeptide fluorescence, pooled mixtures; inhibition, %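 (tested at 5 µM per compound within 10-compound mixtures)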; 62,000 compounds, 0.06% hits; AID 501; in the data active = inhibition above about 32%, passing the limit was not always enough; inconclusive = no clear call, values can overlap the other calls
Target sequence (P25774 115-331 limits assumed): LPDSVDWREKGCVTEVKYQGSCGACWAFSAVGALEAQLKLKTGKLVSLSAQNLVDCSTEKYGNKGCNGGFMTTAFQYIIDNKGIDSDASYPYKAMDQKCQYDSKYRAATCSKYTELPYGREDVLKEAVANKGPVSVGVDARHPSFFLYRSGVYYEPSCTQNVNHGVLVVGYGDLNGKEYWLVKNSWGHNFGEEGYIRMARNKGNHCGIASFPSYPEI
CatL block – blocks human cathepsin L protease activity | purified cathepsin L, fluorogenic substrate, fluorescence | 58,000 compounds, 0.17% hits | AID 460 | inhibition, %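 (tested at 10 µM)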 | P07711; in the data active = inhibition above about 45%
Large screens that a line does not name were inactive. Shown are actives, neighbours in structure and some others; about 0.54% of the full set was active somewhere.

Oc1c(C(c2cccc(F)c2)N2CCN(Cc3ccccc3)CC2)sc2ncnn12 (stereo not drawn)	none (no result: CatL block)
Cc1cc(-c2cc(N)n(-c3ccccc3)n2)c(C)n1C1CCCC1	none
COC(=O)c1ccc2c(c1)N(Cc1nc(-c3cccc(C)c3)oc1C)C(=O)C1CCCN21 (stereo not drawn)	none (no result: CatL block)
Cc1ccc(NC(=O)CSc2nnc(-c3ccco3)c(-c3ccco3)n2)cc1	none (no result: C1s block, Cathepsin G inh, CatB mix inh, CatS inh)
O=C(c1noc2c1CCc1ccccc1-2)N1CCOCC1	Cathepsin G inh 37
Cc1nnc2ccc(N3CCN(c4ccccn4)CC3)nn12	CatB inh 51 (no result: CatL block)
CC(=O)c1cn(CC(=O)NCc2ccc3c(c2)OCO3)c2ccccc12	C1s block 64
O=C(C1CCN(S(=O)(=O)N2CCOCC2)CC1)N1CCN(c2ccccc2)CC1	none
CCOC(=O)C1=C(N)OC2=C(C(=O)CC(C)(C)C2)C1c1ccccc1OCC#N (stereo not drawn)	none
CS(=O)(=O)c1cccc(C(=O)NCc2ccccc2)c1	none
Cc1cc(N)n(-c2nc(-c3cccnc3)nc3ccccc23)n1	none
COc1ccc(C(=O)SC2=NCCS2)cc1OC	C1s block 24 (no result: CatL block)
COC(=O)Sc1nc(N2CCOCC2)c2c(c1C#N)CC(C)(C)OC2	CatB inh 47 (no result: C1s block, Cathepsin G inh, CatB mix inh, CatS inh)
CC(=O)NC(=O)NC1CSCC1OC(C)=O (stereo not drawn)	C1s block 58
COc1ccc(CCNC(=O)C2CCN(S(=O)(=O)c3cc(OC)ccc3OC)CC2)cc1	CatL block 46
CC(=O)n1nc(-c2ccco2)nc1N	none
CCC(=O)Oc1oc(-c2ccccc2)nc1C=Nc1ccccc1OC	CatB inh 26 (no result: C1s block, Cathepsin G inh, CatB mix inh, CatS inh)
O=C(CSc1nnc(-c2ccco2)c(-c2ccco2)n1)Nc1ccccc1	CatB inh 57, CatB mix inh inconclusive
CC(C)(C)OC(=O)N[C@@H](Cc1ccccc1)c1nnc(S(=O)(=O)Cc2ccccc2)o1	Cathepsin G inh 83
COc1ccccc1Nc1nc(-c2cccs2)cs1	C1s block 58
CSc1nc(N2CCN(CCO)CC2)c2sc3nc(-c4ccco4)c4c(c3c2n1)CCC4	CatL block 72
CCOc1ccc(N2CC(C(=O)Oc3ccccc3)CC2=O)cc1 (stereo not drawn)	none
O=C(Oc1ccc2c(c1)OCC2=O)c1ccccc1	C1s block 43
COc1ccc2c(c1)CCc1c(C(=O)NCc3ccc(F)cc3)noc1-2	C1s block 44, Cathepsin G inh 93
CC(C)(C)c1cc(C(=O)NCc2ccccc2)ccn1	C1s block 22
COC(=O)c1sc(=S)sc1C(=O)OC	none
CSc1nc(-c2ccco2)nn1C(=O)c1cccs1	C1s block 68, Cathepsin G inh 59
COc1ccc(OC)c(-c2cc(C(=O)Nc3c(C)nn(Cc4ccc(Cl)cc4)c3C)no2)c1	none
O=C(CSc1ccc2nnc(-c3ccc(Cl)cc3)n2n1)N1CCN(c2ccccc2)CC1	none
Cc1nn(Cc2ccc(Cl)c(Cl)c2)c(C)c1NC(=O)c1cc(-c2ccc3c(c2)OCO3)on1	Cathepsin G inh 40
COc1ccccc1CN(Cc1ccco1)S(=O)(=O)c1ccc(-n2cnnn2)c(OC)c1	CatS inh 60
CCOC(=O)c1cnn(-c2cc(C)c3cc(C)cc(C)c3n2)c1N	none
CCOC(=O)Cc1c(C)nc2c(-c3ccc(Cl)cc3)c[nH]n2c1=O	none (no result: CatL block)
N#Cc1nc(N2CCOCC2)nc(N2CCOCC2)n1	CatS inh 32, CatL block 67
COc1ccc(N(CC(=O)NCC2CCCO2)S(=O)(=O)c2c(C)noc2C)cc1 (stereo not drawn)	CatB inh 32
CCOC(=O)c1nc(-c2ccccc2)oc1N(C)C	none
Cc1ccc(C(=O)n2cnnc2N)cc1C	Cathepsin G inh 85
CCOC(=O)c1ccc(N=Cc2nc3ccccc3n2C)cc1	none
CCOC(=O)c1ccc(N=Cc2nc(-c3ccccc3)oc2OC(C)=O)cc1	Cathepsin G inh 28
O=C1CC(c2cccs2)c2cc3c(cc2N1)OCCO3 (stereo not drawn)	none (no result: CatL block)
Cc1cc(SCC#N)n2nc(C)c(-c3ccccc3)c2n1	CatL block 48
COc1ccc2c(c1)CCc1c(C(=O)Nc3ccc(OC)c(OC)c3)noc1-2	Cathepsin G inh 37
Cc1ccc(C)c(C(=O)n2cnnc2N)c1	none
CC(C)CN(C(=O)c1ccc(=O)n(C)n1)c1nc2ccccc2s1	none
